# Source: PubChem (National Center for Advancing Translational Sciences (NCATS))
# SMN2 splice up: enhancers of SMN2 splice variant expression; HEK293 SMN2-luciferase splicing reporter, luminescence, 30-36 h; Potency, µM (titrated, usually from 46.1 µM), for inactives: at the top dose activity change, positive = activation, usual class: activators; actives 2.8% (n = 210,000); also: % of control where 0% means no effect; nearly all actives have a fitted effect of over 55% in size
#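 HEK293 cells carry an SMN2 […]–luciferase reporter in which exon 7 inclusion puts luciferase in frame. Cells were plated 10-12 h before compound addition, then incubated 30-36 h at 37C. ONE-Glo luminescence was read; sodium butyrate at 4.5 mM final served as control.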
# Luc counter: blocks Kinase-Glo luciferase, a counter-screen artifact; Kinase-Glo luciferase, ATP luminescence, 8 min; Potency, µM (top dose mostly 38.3 µM), for inactives: at the top dose activity change, negative = inhibition, actives largely listed as inhibitors; actives 0.28% (n = 200,000); also: % is scaled to controls: 0 for no effect and ±100 for the full control effect; nearly all actives have a fitted effect of over 60% in size
#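 Recombinant Kinase-Glo luciferase, 10 uM ATP (linear range), luciferin; imidazole pH 7.2 / KCl / MgCl2 / Tween / BSA buffer; 8 min RT; luminescence.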
# ELG1 genotox: induces genotoxicity in HEK293T cells with luciferase-tagged ELG1; HEK293T ELG1-luciferase reporter, luminescence, 16 h; Potency, µM (highest dose often 46 µM), without a hit: at the highest dose activity change, positive = activation, most hits filed as activators; actives 1.3% (n = 330,000); AID 504466; also: % of control where 0% means no effect; nearly all actives have a fitted effect of over 60% in size
#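 Cells (2,000/well) expressing the ELG1-luciferase fusion are dosed by pin tool and kept 16 hr at 37 °C, 5% CO2. Signal comes from ONE-Glo luciferase reagent after 30 min at room temperature.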
# NPC1 promoter act: activators of NPC1 promoter. AID 485313. Huh7 NPC1 promoter luciferase reporter, 24 h. actives 2.4% (n = 320,000). Potency, µM (titrated, usually from 9.22 µM), without a hit: at the top dose activation, usual class: activators; also: % of control where 0% means no effect; nearly all actives have a fitted effect of over 60% in size
#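 Luminescence read-out of NPC1 promoter-driven luciferase in stably transfected Huh7 cells; compounds delivered in DMSO and left 24 h at 37C, 5% CO2, qHTS titration format.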
# FLuc counter: counter-screen for miR-21 project: firefly luciferase inhibitors or activators; purified FLuc, Km substrates, luminescence inhibition; AID 588342; actives 6.9% (n = 360,000); Potency, µM (titrated, usually from 57.5 µM), without a hit: at the top dose activity change, negative = inhibition, actives largely listed as inhibitors;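 also: plate controls were vehicle for no effect and reference inhibitor for full effect; nearly all actives have a fitted effect of over 55% in size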
# Target sequence (P08659 whole entry, looked up): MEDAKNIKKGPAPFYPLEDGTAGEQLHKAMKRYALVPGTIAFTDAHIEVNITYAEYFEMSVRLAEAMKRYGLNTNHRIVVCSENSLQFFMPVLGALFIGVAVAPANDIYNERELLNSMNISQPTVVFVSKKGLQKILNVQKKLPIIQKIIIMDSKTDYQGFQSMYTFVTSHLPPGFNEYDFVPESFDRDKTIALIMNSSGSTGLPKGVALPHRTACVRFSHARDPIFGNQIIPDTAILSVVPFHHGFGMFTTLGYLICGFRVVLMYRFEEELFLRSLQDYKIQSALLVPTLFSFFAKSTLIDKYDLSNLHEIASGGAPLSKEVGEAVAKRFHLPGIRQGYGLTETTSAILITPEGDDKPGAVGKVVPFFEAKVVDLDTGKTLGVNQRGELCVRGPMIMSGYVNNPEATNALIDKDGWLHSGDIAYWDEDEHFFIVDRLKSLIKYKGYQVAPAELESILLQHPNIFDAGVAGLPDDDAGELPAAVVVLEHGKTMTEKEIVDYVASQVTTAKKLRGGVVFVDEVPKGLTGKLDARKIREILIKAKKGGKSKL
#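 Purified P. pyralis luciferase (10nM final) with 10uM D-luciferin and 10uM ATP (Km levels) in 50mM Tris acetate pH 7.5, 10mM Mg acetate, 0.01% Tween-20, 0.05% BSA; qHTS 6-point titration, ~60 µM downward; luminescence read.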
# Rab9 promoter act: Rab9 promoter activation. Huh7 Rab9 promoter-luciferase reporter, luminescence, 24 h. Potency, µM (titrated, usually from 9.22 µM), for inactives: at the top dose activation, negative = inhibition, actives largely listed as activators. actives 2.8% (n = 320,000). AID 485297; also: % of control where 0% means no effect; nearly all actives have a fitted effect of over 60% in size
#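 Luminescence read-out: Huh7 cells stably expressing Rab9-luciferase, treated 24 h with compound at 37 °C, then lysed with luciferase reagent for 10 min at ambient before reading.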
# Numbers without * were called inactive; ? = inconclusive; / = no result given; [ ] = remark or other dose. The list is not random: actives were taken first. Their share in the collection is about 7.5%. Calls follow the shape of the dose curve; as a rule, active = well fitted curve in the direction sought with a large enough effect; inconclusive = small, poorly fitted or top-dose-only effect, or another doubt; inactive = no such curve, though single readings can be large; an effect the other way counts as inactive or inconclusive. Potency is read from the fitted curve at half-maximal effect.
SMILES,SMN2 splice up,Luc counter,ELG1 genotox,NPC1 promoter act,FLuc counter,Rab9 promoter act
CCOc1ccc(-n2c(C)cc(/C=C3/C(=N)N4C(=NC3=O)SN=C4S(C)(=O)=O)c2C)cc1,-6.0%,0.9%,3.6%,-0.6%,16.9µM*,-2.3%
CC1CCN(S(=O)(=O)c2ccc3c(c2)CCN3C(=O)Nc2ccc(Br)cc2F)CC1,4.1%,/,/,/,0.1%,/
C=CCNC(=O)N1CCc2nc(COc3ccccc3)c3c(c2C1)CO[C@@H](C)C3,-9.6%[9.22 µM],0.3%[7.66 µM],/,/,/,/
CC(=O)Nc1ccc2nc(-c3ccccc3)cn2c1,2.51µM*,-13.8%,5.8µM*,1µM*,2.13µM*,1.12µM*
Cc1cc(-n2c(C)cc(C(=O)CSc3nnnn3-c3ccccc3)c2C)no1,-34.3%,-0.6%,-20.0%,-1.4%,-9.6%,0.0%
CN(C)C(=O)c1cc(C(=O)c2ccc(F)cc2Cl)c[nH]1,/,/,13.5%,?,?,24.5%
CC(/C=C/c1ccco1)=N\NC(=O)c1cc(C)[nH]n1,15.2%,0.9%,13.0%,4.4%,-2.5%,-3.9%
O=[N+]([O-])c1ccccc1OCc1nc(-c2cccs2)no1,12.6µM*,-0.6%,?,2.51µM*,6.75µM*,2.51µM*
COc1ccc(CN=C2NN=C(c3ccccc3)CS2)cc1,?,0.8%,12.8%,18.0%,26.9µM*,?
Cc1ccn2cc(-c3cccc(S(=O)(=O)N4CC(C)OC(C)C4)c3)nc2c1 (centres undefined),/,/,-0.4%,-2.5%,?,-10.6%
Cc1nn(Cc2ccccc2Cl)c(Cl)c1C(=O)NCCc1ccccc1,11.2µM*,1.1%,?,3.98µM*,3.79µM*,1.58µM*
COc1ccccc1NC(=S)NC(=O)c1ccc(Cn2cc(Br)cn2)cc1,-4.4%,-5.1%,5.9%,-0.4%,-1.4%,-7.4%
CC1CN(CC(=O)Nc2ccc(S(N)(=O)=O)cc2)CC(C)O1 (centres undefined),/,/,-1.9%,-0.1%,-1.2%,2.0%[1.84 µM]
CCOC(=O)c1ccc2nc3c(cc2c1)CCS3,10.7%,0.1%,?,?,19µM*,18.9%
CC(C)C(NS(=O)(=O)c1ccc2c(c1)oc(=O)n2C)C(=O)NCc1ccccc1 (centres undefined),-0.8%,/,/,/,4.2%,/
COc1cccc(OC)c1C(=O)NC(=O)Oc1c(F)cccc1F,/,/,2.9%,-0.2%,3.1%,12.4%
CCCN(c1ccccc1F)S(=O)(=O)c1cc(-c2cc(C)no2)ccc1OC,/,/,-2.6%,-3.6%,2.7%,-11.4%
Cc1ccc(C2(C)NC(=O)N(CC(=O)Nc3cc(S(=O)(=O)N(C)C)ccc3C)C2=O)cc1 (centres undefined),/,/,7.2%,-5.6%,2.8%,3.4%
C/C(=N/OC(=O)c1ccc(C)cc1)c1cccs1,11.3%,12.6µM*,1.4%,-1.2%,0.0757µM*,1.5%
Cc1ccc(N2CC(C(=O)Nc3nnc(SCCN4CCOCC4)s3)CC2=O)cc1 (centres undefined),/,/,-1.1%,?,-1.5%,1.8%
CCOC(=O)/C(=N/Nc1ccc(C)cc1)S(=O)(=O)c1ccc(Cl)cc1,3.2%,-3.3%,?,?,16.9µM*,?
COc1ccccc1C(=O)NNC(=O)c1ccc(NC(=O)CC(C)C)cc1,/,/,1.7%,1.1%,-12.1%,9.1%
COc1ccc(N/C=C(\C#N)c2nc3ccccc3n2C)c(OC)c1,-18.0%,13.8%,-7.0%,21.2%,2.69µM*,0.4%
O=C(O)C1CCN(S(=O)(=O)c2ccc(N3CCC(O)CC3)c([N+](=O)[O-])c2)CC1,/,/,-2.1%,-4.5%,0.5%,3.4%
N/C(=N\OC(=O)c1ccc(Br)o1)c1ccccn1,12.6µM*,?,?,0.562µM*,2.69µM*,2.24µM*
SMILES,SMN2 splice up,Luc counter,ELG1 genotox,NPC1 promoter act,FLuc counter,Rab9 promoter act
CC(C)(C)NC(=S)NCCc1ccccc1,/,/,?,3.16µM*,10.7µM*,1.78µM*
O=C(NCCCc1ccccc1)c1nn(-c2ccccc2F)nc1CO,-30.8%,/,/,/,-8.4%,/
CC(=O)c1cccc(NC(=O)CN2C(=O)NC(C)(c3ccc4c(c3)OCCCO4)C2=O)c1 (centres undefined),/,/,1.2%,-2.5%,-0.8%,-0.9%
Cc1cc(=O)oc2cc(OCCc3ccccc3)ccc12,/,/,?,14.4%,12µM*,?
O=C(/C=C/c1ccc2c(c1)OCCCO2)c1ccccc1O,?,?,16.4µM*,3.16µM*,0.269µM*,1.78µM*
O=C(Nc1ccc(N2CCCCC2)cc1)c1cccnc1,22.4µM*,-1.3%,9.2µM*,?,21.3µM*,?
COc1ccc(Cn2c(SCC(=O)NCc3ccc(Cl)cc3)nc3ccsc3c2=O)cc1,/,/,/,/,-1.0%,/
N/C(=N\OC(=O)c1cccc(F)c1)c1ccccn1,/,/,?,3.55µM*,1.07µM*,1.58µM*
O=C(N/N=C/c1ccccn1)c1ccc(Br)cc1,9.3%,-6.2%,?,?,10.7µM*,?
O=C(NCC(c1cccs1)S(=O)(=O)c1cccs1)c1ccc(Cl)cc1 (centres undefined),/,/,/,/,-11.9%,/
CC(C)=CC(=O)Nc1ccc(Cl)cc1,14.1µM*,-7.0%,?,1.58µM*,10.7µM*,1.41µM*
CCOC(=O)c1cnc(-n2nc(C)cc2C)nc1N(C)C,?,?,?,?,5.36µM*,4.47µM*
CCn1c(SCC(=O)Nc2ccccc2N2CCOCC2)nnc1-c1ccccc1,-2.2%,3.6%,-3.3%,1.5%,2.8%[2.3 µM],1.0%
O=C(CSc1ncccc1C(=O)O)c1ccc2ccccc2c1,?,-1.2%,4.9%,?,9.53µM*,?
CC(NC(=O)c1noc2c1CCCC2)c1ccccc1 (centres undefined),-16.9%,-5.1%,-1.3%,-1.1%,-2.6%,-3.8%
CC(C)(C)n1ncc2c(=O)n(Cc3ccccc3)cnc21,/,/,/,/,2.1%,/
CCN(/C=N/c1sc2c(c1C#N)CCCCC2)CC,11.2µM*,-3.1%,?,2.51µM*,4.78µM*,3.16µM*
O=C(N/N=C/C(Br)=C/c1ccccc1)c1ccccc1F,/,/,18.3µM*,3.55µM*,10.7µM*,3.16µM*
CCCCc1nn2c(=O)cc(COC(=O)C3CCCCC3)nc2s1,/,/,/,/,-18.6%,/
CCCCN(C)C(=O)c1ccc2c(c1)N(Cc1cccc(Cl)c1)C(=O)c1ccccc1S2=O (centres undefined),/,/,/,/,4.4%,/
O=C(NCc1ccco1)c1cc2cc(Br)ccc2o1,/,/,10.0%,21.7%,16.9µM*,?
O=C(c1cc(COc2c(F)cccc2F)on1)N1C[C@H]2CC[C@H]1C2,/,/,11.6µM*,3.16µM*,12µM*,1.58µM*
